Measurements as given in PubChem BioAssay (Tox21).
Results filed as inconclusive are left out. The source made the active and inactive calls. Unless noted, calls come from the whole dose curve; as a rule, active = well fitted curve in the direction sought with a large enough effect in the repeat runs; inconclusive = weak or mixed curves; inactive = no such curve, though single readings can be large; an effect the other way counts as inactive or inconclusive.

Tests used:
[1] = qHTS assay to identify small molecule agonists of the TGF-beta/Smad signaling pathway (AID 1346859; active = well fitted activation curve with a large enough effect in the signal ratio in the repeat runs, not every such curve was filed as active; the % refers to the signal ratio; note: series mostly up to about 77 µM)
Procedure, shortened: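 Stable Smad binding element-beta-lactamase HEK 293T cells; 5 hr compound exposure at 37 C under 5% CO2; 2 hr room-temperature substrate step; fluorescence excited at 405 nm, collected at 460 nm and 530 nm.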

[2] = biological target: Thyrotropin-releasing hormone receptor (Homo sapiens) (UniProt P34981); assay: qHTS assay to identify small molecule antagonists of the thyrotropin-releasing hormone receptor (TRHR) signaling pathway (AID 1346877; active = well fitted inhibition curve with a large enough effect in the repeat runs, not every such curve was filed as active; note: series mostly up to about 51 µM)
Sequence of Thyrotropin-releasing hormone receptor (Homo sapiens) (P34981 whole entry, looked up): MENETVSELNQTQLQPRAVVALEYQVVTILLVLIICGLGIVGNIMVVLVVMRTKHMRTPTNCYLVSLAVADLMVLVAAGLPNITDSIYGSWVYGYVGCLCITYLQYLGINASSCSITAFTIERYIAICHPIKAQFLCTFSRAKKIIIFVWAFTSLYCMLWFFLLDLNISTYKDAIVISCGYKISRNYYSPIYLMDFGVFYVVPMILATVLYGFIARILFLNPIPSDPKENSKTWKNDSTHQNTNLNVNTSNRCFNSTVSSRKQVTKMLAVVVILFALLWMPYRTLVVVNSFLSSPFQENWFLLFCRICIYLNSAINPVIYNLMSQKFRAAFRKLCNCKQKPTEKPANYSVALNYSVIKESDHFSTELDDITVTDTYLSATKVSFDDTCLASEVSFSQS
Procedure, shortened: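 Screening used HEK293 cells engineered with TRHR, with a brief 5 min room-temperature compound exposure preceding addition of TRH to 1 nM. The read-out was kinetic calcium-dye fluorescence, concentration-response from 15 doses in triplicate.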

[3] = biological target: Thyrotropin-releasing hormone receptor (Homo sapiens) (UniProt P34981); assay: qHTS assay to identify small molecule agonists of the thyrotropin-releasing hormone receptor (TRHR) signaling pathway (AID 1346891; calls by dose curve;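 note: HEK293 cells expressing TRHR with calcium dye readout; series mostly up to about 58 µM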)
Procedure, shortened: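 In 1536-format, 1500 TRHR-Hek293 cells per well grew 18 h, took up calcium dye for 2 h at 37 °C, received compound, and were read kinetically; 15-point titrations, triplicates.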

[4] = Human pregnane X receptor (PXR) small molecule agonists, qHTS cell viability counter screen (AID 1346977); note: nearly all actives have a fitted effect of over 50% in size
Procedure, shortened: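 Readout is CellTiter-Fluor fluorescence from PXR-Luc HepG2 cells. Plated cells rested 5hr, then were treated with compounds for 24hr at 37C and 5% CO2, with reagent present during the last hour.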

[5] = Caspase-3/7 induction in HepG2 cells by small molecules, qHTS assay (AID 1346978); note: nearly all actives have a fitted effect of over 15% in size
Procedure, shortened: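 Wild-type HepG2 cells, 2,000/well, settled 5 hr at 37 C and 5% CO2, then compound-treated for 17 hr; caspase-3/7 activity read by luminescent Caspase-Glo 3/7 after 30 min at room temperature.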

[6] = Caspase-3/7 induction in CHO-K1 cells by small molecules, qHTS cell viability counter screen (AID 1346979); note: nearly all actives have a fitted effect of over 35% in size
Procedure, shortened: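 To flag cytotoxic compounds, treated CHO-K1 wild-type cells were given CellTiter-Fluor at 16hr and read fluorescently after 1hr at 37C; the caspase-3/7 luminescence was measured in these same wells.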

[7] = Caspase-3/7 induction in CHO-K1 cells by small molecules, qHTS assay (AID 1346980); note: nearly all actives have a fitted effect of over 15% in size
Procedure, shortened: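 Wild-type CHO-K1 cells exposed to compounds for 17hr at 37 C, 5% CO2. Caspase-3/7 activity then measured by Caspase-Glo 3/7 luminescence after 30min at room temperature.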

[8] = Caspase-3/7 induction in HepG2 cells by small molecules, qHTS cell viability counter screen (AID 1346981); note: series mostly up to about 92 µM; nearly all actives have a fitted effect of over 30% in size
Procedure, shortened: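 Multiplexed with the caspase-3/7 assay: HepG2 cells, 16 hr compound treatment, CellTiter-Fluor viability detection by fluorescence.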

[9] = biological target: Nuclear receptor subfamily 1 group I member 2 (Homo sapiens) (UniProt O75469); assay: Human pregnane X receptor (PXR) small molecule agonists, qHTS assay (AID 1346982); note: nearly all actives have a fitted effect of over 35% in size; note: potency is the fitted concentration of half-maximal effect
Sequence of Nuclear receptor subfamily 1 group I member 2 (Homo sapiens) (O75469 whole entry, looked up): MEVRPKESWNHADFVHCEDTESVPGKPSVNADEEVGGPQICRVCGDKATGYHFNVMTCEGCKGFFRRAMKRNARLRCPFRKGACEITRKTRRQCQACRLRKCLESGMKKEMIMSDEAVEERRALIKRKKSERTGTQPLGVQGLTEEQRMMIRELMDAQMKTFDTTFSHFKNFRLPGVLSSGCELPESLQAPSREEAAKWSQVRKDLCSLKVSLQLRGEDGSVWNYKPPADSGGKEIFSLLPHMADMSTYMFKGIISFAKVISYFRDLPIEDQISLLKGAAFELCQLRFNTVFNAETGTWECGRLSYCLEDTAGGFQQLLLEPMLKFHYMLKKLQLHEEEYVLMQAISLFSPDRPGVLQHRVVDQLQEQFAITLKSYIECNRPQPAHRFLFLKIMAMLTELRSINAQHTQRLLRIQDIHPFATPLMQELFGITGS
Procedure, shortened: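 We seeded PXR-Luc HepG2 cells in assay medium containing 5% charcoal-stripped FBS, added compounds 5 hr later, incubated 24 hr, and read luminescence with ONE-Glo reagent.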

[10] = biological target: Cytochrome P450 2D6 (Homo sapiens) (UniProt P10635); assay: Cytochrome P450 Family 2 Subfamily D Member 6 (CYP2D6) small molecule antagonists: luciferase reporter qHTS assay (AID 1671196); note: nearly all actives have a fitted effect of over 50% in size; note: potency is the fitted concentration of half-maximal effect; for activity change, negative = inhibition: series mostly up to about 120 µM
Sequence of Cytochrome P450 2D6 (Homo sapiens) (P10635 whole entry, looked up): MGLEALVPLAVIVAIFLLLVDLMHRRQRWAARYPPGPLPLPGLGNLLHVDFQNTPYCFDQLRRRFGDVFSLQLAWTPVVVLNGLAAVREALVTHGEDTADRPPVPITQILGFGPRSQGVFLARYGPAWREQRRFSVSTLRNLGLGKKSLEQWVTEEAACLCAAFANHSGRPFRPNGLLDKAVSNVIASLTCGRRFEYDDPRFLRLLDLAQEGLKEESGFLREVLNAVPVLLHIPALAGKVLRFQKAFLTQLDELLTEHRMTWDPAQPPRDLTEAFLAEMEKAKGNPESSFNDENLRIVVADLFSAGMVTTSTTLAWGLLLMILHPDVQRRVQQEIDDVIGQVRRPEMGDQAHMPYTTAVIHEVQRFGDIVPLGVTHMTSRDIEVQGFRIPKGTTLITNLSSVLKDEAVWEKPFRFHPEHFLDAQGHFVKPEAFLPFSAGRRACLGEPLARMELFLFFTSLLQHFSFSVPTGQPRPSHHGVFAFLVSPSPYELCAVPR
Procedure, shortened: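 Luminescence (RLU), read 20 min after detection reagent, indicated CYP2D6 conversion of proluciferin to luciferin during a 1 h NADPH-dependent reaction at room temperature.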

[11] = biological target: Cytochrome P450 2C9 (Homo sapiens) (UniProt P11712); assay: Cytochrome P450 Family 2 Subfamily C Member 9 (CYP2C9) small molecule antagonists: luciferase reporter qHTS assay (AID 1671198); note: nearly all actives have a fitted effect of over 50% in size; note: potency is the fitted concentration of half-maximal effect; for activity change, negative = inhibition: series mostly up to about 120 µM
Sequence of Cytochrome P450 2C9 (Homo sapiens) (P11712 whole entry, looked up): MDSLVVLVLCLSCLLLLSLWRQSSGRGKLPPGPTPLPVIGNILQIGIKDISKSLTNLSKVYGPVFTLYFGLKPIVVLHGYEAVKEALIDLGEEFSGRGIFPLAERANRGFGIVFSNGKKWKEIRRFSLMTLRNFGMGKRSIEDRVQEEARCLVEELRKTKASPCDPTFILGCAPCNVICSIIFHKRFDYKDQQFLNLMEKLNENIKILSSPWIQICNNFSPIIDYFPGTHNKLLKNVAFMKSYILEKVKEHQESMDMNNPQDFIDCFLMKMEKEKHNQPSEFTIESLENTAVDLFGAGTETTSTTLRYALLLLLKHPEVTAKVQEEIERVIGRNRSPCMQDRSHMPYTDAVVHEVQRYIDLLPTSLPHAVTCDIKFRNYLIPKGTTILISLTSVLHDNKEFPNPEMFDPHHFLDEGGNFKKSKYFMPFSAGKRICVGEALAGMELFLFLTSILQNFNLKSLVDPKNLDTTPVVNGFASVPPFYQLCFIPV
Procedure, shortened: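 P450-Glo proluciferin substrate with CYP2C9 enzyme; 10 min RT preincubation, then NADPH regeneration 1 h at 37C; luciferin detection reagent 20 min RT, luminescence in relative luminescence units.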

[12] = biological target: Cytochrome P450 1A2 (Homo sapiens) (UniProt P05177); assay: Cytochrome P450 Family 1 Subfamily A Member 2 (CYP1A2) small molecule antagonists: luciferase reporter qHTS assay (AID 1671199); note: nearly all actives have a fitted effect of over 50% in size; note: potency is the fitted concentration of half-maximal effect; for activity change, negative = inhibition: series mostly up to about 120 µM
Sequence of Cytochrome P450 1A2 (Homo sapiens) (P05177 whole entry, looked up): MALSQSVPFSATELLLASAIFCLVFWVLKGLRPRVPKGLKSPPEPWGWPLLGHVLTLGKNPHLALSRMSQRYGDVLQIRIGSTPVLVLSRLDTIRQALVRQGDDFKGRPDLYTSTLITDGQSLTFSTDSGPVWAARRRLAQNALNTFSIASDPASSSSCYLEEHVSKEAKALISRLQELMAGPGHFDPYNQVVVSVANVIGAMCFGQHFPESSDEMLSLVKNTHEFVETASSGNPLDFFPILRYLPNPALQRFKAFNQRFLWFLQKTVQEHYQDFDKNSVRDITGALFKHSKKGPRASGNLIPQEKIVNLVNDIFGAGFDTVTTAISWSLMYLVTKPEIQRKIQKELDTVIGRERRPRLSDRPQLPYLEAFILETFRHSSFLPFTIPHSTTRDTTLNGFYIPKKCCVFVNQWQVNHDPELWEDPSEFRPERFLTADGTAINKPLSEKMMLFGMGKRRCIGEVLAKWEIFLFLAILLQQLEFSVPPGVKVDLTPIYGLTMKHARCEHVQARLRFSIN
Procedure, shortened: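 CYP1A2 turnover of a luminogenic substrate was quantified after 1 h with NADPH regeneration at room temperature. Furafylline served as positive control.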

[13] = biological target: Voltage-gated inwardly rectifying potassium channel KCNH2 (Homo sapiens) (UniProt Q12809); assay: Human Ether-a-go-go-Related Gene (hERG) channel small molecule antagonists: fluorescence cell-based qHTS assay (AID 1671200)
Sequence of Voltage-gated inwardly rectifying potassium channel KCNH2 (Homo sapiens) (Q12809 whole entry, looked up): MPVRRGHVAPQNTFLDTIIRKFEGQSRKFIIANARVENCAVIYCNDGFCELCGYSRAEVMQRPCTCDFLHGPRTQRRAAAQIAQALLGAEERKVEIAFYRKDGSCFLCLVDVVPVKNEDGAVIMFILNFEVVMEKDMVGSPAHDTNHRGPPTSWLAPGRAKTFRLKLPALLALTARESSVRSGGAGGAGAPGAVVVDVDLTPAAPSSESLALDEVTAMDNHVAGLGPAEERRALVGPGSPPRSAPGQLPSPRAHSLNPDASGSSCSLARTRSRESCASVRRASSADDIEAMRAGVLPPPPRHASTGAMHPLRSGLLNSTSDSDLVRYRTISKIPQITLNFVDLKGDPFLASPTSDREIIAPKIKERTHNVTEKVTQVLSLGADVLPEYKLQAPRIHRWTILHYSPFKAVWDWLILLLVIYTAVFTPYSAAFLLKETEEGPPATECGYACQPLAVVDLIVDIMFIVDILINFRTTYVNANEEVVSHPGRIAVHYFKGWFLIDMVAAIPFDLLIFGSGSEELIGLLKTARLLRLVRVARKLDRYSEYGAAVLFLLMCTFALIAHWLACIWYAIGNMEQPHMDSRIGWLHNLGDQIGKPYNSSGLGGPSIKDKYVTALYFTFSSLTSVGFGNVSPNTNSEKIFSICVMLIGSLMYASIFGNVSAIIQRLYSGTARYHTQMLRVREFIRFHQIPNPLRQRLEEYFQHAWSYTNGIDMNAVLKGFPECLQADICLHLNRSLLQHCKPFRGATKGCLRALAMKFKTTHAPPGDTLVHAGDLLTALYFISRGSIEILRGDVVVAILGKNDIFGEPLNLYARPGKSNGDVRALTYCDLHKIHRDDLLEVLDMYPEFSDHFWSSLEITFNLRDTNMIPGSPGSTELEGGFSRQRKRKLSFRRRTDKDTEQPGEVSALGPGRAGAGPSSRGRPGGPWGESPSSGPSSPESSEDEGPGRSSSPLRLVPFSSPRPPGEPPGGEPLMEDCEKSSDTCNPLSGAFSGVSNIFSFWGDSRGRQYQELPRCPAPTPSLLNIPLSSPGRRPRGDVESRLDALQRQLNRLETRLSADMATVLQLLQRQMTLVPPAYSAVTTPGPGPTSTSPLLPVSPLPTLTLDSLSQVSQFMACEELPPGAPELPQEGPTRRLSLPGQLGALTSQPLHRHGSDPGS
Procedure, shortened: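 Measured: Tl+ flux via fluorescence (480/540 nm) in hERG-expressing U2OS cells after 1 h dye loading at room temperature.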

[14] = biological target: Cytochrome P450 3A4 (Homo sapiens) (UniProt P08684); assay: Cytochrome P450 Family 3 Subfamily A Member 4 (CYP3A4) small molecule antagonists: luciferase reporter qHTS assay (AID 1671201); note: nearly all actives have a fitted effect of over 50% in size; note: potency is the fitted concentration of half-maximal effect; for activity change, negative = inhibition: series mostly up to about 120 µM
Sequence of Cytochrome P450 3A4 (Homo sapiens) (P08684 whole entry, looked up): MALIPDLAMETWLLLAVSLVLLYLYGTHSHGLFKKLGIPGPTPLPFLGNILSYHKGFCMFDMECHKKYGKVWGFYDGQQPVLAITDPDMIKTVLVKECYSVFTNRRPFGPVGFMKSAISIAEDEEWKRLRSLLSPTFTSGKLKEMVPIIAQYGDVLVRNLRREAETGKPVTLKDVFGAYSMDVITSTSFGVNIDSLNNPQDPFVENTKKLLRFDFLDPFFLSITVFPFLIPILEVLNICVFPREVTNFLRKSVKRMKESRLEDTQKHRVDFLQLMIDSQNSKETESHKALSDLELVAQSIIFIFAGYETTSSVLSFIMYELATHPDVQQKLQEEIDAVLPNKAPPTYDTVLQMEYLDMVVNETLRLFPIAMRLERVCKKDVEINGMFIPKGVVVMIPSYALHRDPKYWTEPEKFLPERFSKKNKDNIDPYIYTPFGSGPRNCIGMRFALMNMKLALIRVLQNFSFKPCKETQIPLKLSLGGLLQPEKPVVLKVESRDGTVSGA
Procedure, shortened: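 Setup: enzyme-substrate mix, compound pin transfer, 10 min RT. Reaction: NADPH regeneration solution, 1 h RT. Readout: detection reagent stops turnover, luminescence measured after 20 min, expressed in relative luminescence units.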

[15] = biological target: Cytochrome P450 2C19 (Homo sapiens) (UniProt P33261); assay: Cytochrome P450 Family 2 Subfamily C Member 19 (CYP2C19) small molecule antagonists: luciferase reporter qHTS assay (AID 1671197); note: nearly all actives have a fitted effect of over 65% in size; note: potency is the fitted concentration of half-maximal effect; for activity change, negative = inhibition: series mostly up to about 120 µM
Sequence of Cytochrome P450 2C19 (Homo sapiens) (P33261 whole entry, looked up): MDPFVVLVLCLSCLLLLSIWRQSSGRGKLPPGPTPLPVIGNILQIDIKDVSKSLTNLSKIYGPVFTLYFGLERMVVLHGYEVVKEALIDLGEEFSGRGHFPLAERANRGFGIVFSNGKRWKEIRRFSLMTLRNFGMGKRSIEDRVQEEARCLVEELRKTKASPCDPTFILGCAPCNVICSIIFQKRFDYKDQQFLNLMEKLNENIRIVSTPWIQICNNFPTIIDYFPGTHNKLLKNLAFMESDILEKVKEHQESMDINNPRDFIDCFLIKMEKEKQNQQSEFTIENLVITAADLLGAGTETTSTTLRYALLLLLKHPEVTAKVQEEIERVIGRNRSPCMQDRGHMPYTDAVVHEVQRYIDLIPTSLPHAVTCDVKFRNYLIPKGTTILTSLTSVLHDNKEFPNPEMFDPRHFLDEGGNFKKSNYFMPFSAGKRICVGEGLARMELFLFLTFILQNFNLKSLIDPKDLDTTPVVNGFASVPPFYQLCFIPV
Procedure, shortened: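 Relative luminescence units recorded 20 min after the detection reagent stopped a 1 h, 37C CYP2C19 reaction on proluciferin substrate, which was started by NADPH regeneration following 10 min room-temperature compound preincubation; ketoconazole positive control.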

[16] = biological target: Nuclear receptor subfamily 1 group I member 2 (Rattus norvegicus) (UniProt Q9R1A7); assay: Rat pregnane X receptor (rPXR) activation by small molecules, qHTS assay (AID 1346983); settings: rPXR luciferase reporter cells, One-Glo luminescence, 24 h; active compounds read high; note: nearly all actives have a fitted effect of over 20% in size
Sequence of Nuclear receptor subfamily 1 group I member 2 (Rattus norvegicus) (Q9R1A7 whole entry, looked up): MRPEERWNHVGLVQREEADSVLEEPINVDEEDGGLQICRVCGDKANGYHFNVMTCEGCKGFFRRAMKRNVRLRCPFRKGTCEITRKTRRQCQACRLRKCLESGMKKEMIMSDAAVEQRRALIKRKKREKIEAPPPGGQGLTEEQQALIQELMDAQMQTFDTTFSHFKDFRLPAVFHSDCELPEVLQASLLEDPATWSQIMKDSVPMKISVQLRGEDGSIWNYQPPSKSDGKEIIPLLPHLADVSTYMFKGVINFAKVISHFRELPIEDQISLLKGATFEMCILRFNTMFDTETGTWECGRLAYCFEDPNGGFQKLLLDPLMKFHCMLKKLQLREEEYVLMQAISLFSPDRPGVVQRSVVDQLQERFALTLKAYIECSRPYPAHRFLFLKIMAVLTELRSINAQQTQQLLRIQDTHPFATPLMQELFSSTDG
Procedure, shortened: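 Cell-based rPXR activation assay: rPXR cells, 2,000 per well, rested 5hr at 37 C, then exposed to compounds in DMSO for 24 hr at 37 C. Luciferase activity read by One-Glo luminescence after 30 min at room temperature.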

[17] = biological target: Nuclear receptor subfamily 1 group I member 2 (Homo sapiens) (UniProt O75469); assay: CYP3A4 induction through human pregnane X receptor (PXR) by small molecules, qHTS assay (AID 1346984); note: nearly all actives have a fitted effect of over 40% in size
Procedure, shortened: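 qHTS, concentration-response format: HepG2 DPX-2 line, PXR/CYP3A4-luc. Exposure 24 h, 37C. Substrate Luciferin-IPA 3uM final, 3 h. Detection One-Glo, 30 min RT.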

[18] = biological target: Nuclear receptor subfamily 1 group I member 2 (Homo sapiens) (UniProt O75469); assay: Human pregnane X receptor (PXR) activation by small molecules, qHTS assay (AID 1346985); note: nearly all actives have a fitted effect of over 40% in size
Procedure, shortened: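 DPX-2 cells (HepG2 co-transfected with a PXR response element and a CYP3A4-promoter luciferase construct) were seeded at 2,000 per well, rested 5 hr at 37C, then exposed to DMSO-dissolved compounds for 24 hr. Activation was read as luciferase luminescence.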
% is set by controls: 0 for no effect and ±100 for the full control effect.

OC1OCCOC1O (stereo unspecified)
inactive: outcome [1] | outcome [2] | outcome [3] | outcome [4] | outcome [5] | Potency [6] | outcome [7] | outcome [8] | Potency [9] | Potency [10] | Potency [11] | Potency [13] | Potency [14]
active: Potency [12] 35.6 µM

CC(C)NC(=O)c1ccc(C=O)cc1
inactive: outcome [1] | outcome [2] | outcome [3] | outcome [4] | outcome [5] | Potency [6] | outcome [7] | outcome [8] | Potency [9] | Potency [15] | Potency [11] | Potency [13] | Potency [14]
active: Potency [12] 34.7 µM

Cc1c(N)cccc1Cl
active: Potency [12] 11.3 µM
inactive: outcome [1] | outcome [2] | outcome [3] | outcome [4] | outcome [5] | Potency [6] | outcome [7] | outcome [8] | Potency [9] | Potency [15] | Potency [13] | Potency [14]

Cc1ccc(C(C)NC(=O)[C@@H](NC(=O)OC(C)C)C(C)C)cc1 (stereo partly specified)
inactive: outcome [1] | outcome [2] | outcome [3] | outcome [4] | outcome [5] | Potency [6] | outcome [7] | outcome [8] | Potency [13]
active: Potency [9] 21.6 µM | Potency [10] 35.5 µM | Potency [15] 56.2 µM | Potency [11] 31.6 µM | Potency [14] 3.55 µM

O=C(O)c1cc2ccccc2nc1C(=O)O
inactive: outcome [1] | outcome [2] | outcome [3] | outcome [4] | outcome [5] | Potency [6] | outcome [7] | outcome [8] | Potency [9] | Potency [15] | Potency [11] | Potency [13] | Potency [14]

CCCc1ccc(O)cc1
inactive: outcome [1] | outcome [2] | outcome [3] | outcome [4] | outcome [5] | Potency [6] | outcome [7] | outcome [8] | Potency [9] | Potency [13] | Potency [14]
active: Potency [12] 44.8 µM

[O-][n+]1cccc(/C(Cl)=N/OC[C@@H](O)CN2CCCCC2)c1
active: Potency [10] 15.5 µM
inactive: outcome [1] | outcome [2] | outcome [3] | outcome [4] | outcome [5] | Potency [6] | outcome [7] | outcome [8] | Potency [9] | Potency [11] | Potency [12] | Potency [13]

OCC(O)CN1CCN(c2ccccc2)CC1 (stereo unspecified)
inactive: outcome [1] | outcome [2] | outcome [3] | outcome [4] | outcome [5] | Potency [6] | outcome [7] | outcome [8] | Potency [9] | Potency [11] | Potency [12] | Potency [13] | Potency [14]

C=CC(=O)OCC1CCCO1 (stereo unspecified)
inactive: outcome [1] | outcome [2] | outcome [3] | outcome [4] | outcome [5] | Potency [6] | outcome [7] | outcome [8] | Potency [9] | Potency [10] | Potency [11] | Potency [12] | Potency [13] | Potency [14]

CC(O)CC(C)O (stereo unspecified)
inactive: outcome [1] | outcome [2] | outcome [3] | outcome [4] | outcome [5] | Potency [6] | outcome [7] | outcome [8] | Potency [9] | Potency [15] | Potency [11] | Potency [13] | Potency [14]

CC(=O)O[C@@H]1CC2CCC1(C)C2(C)C (stereo partly specified)
inactive: outcome [1] | outcome [2] | outcome [3] | outcome [4] | outcome [5] | Potency [6] | outcome [7] | outcome [8] | max activation [16] -1.62% | Potency [17] | Potency [18] | Potency [10] | Potency [11] | Potency [12] | Potency [13] | Potency [14]

C=CCCCCCCCC
inactive: outcome [1] | outcome [2] | outcome [3] | outcome [4] | outcome [5] | Potency [6] | outcome [7] | outcome [8] | Potency [9] | Potency [10] | Potency [15] | Potency [13] | Potency [14]

CNCCS(=O)(=O)O
active: Potency [12] 35.9 µM
inactive: outcome [1] | outcome [2] | outcome [3] | outcome [4] | outcome [5] | Potency [6] | outcome [7] | outcome [8] | Potency [10] | Potency [15] | Potency [11] | Potency [13] | Potency [14]

COc1nc(N)nc2nc[nH]c12
active: Potency [10] 10 µM | Potency [12] 17.9 µM
inactive: outcome [1] | outcome [2] | outcome [3] | outcome [4] | outcome [5] | Potency [6] | outcome [7] | outcome [8] | Potency [9] | Potency [11] | Potency [13]

COC(=O)c1cccc(Cl)c1
inactive: outcome [1] | outcome [2] | outcome [3] | outcome [4] | outcome [5] | Potency [6] | outcome [7] | outcome [8] | Potency [9] | Potency [11] | Potency [13] | Potency [14]

CC(O)COC(C)(C)C (stereo unspecified)
inactive: outcome [1] | outcome [2] | outcome [3] | outcome [4] | outcome [5] | Potency [6] | outcome [7] | outcome [8] | Potency [9] | Potency [13] | Potency [14]

CCC(C)C(=O)OCCc1ccccc1 (stereo unspecified)
inactive: outcome [1] | outcome [2] | outcome [3] | outcome [4] | outcome [5] | Potency [6] | outcome [7] | outcome [8] | Potency [9] | Potency [11] | Potency [12] | Potency [13] | Potency [14]

CCn1cc(C(=O)O)c(=O)c2cnc(N3CCCC3)nc21
inactive: activation [1] -0.108% [at 6.97 µM] | activity, negative = inhibition [2] 1.25% [at 4.65 µM] | activation [3] -0.507% [at 5.23 µM] | activity change, negative = cytotoxicity [4] -1.63% [at 8.39 µM] | caspase activation [5] 1.75% [at 8.39 µM] | activity change, negative = cytotoxicity [6] 1.69% [at 8.39 µM] | caspase-3/7 activation [7] 1.6% [at 8.39 µM] | activity change, negative = cytotoxicity [8] -1.49% [at 8.39 µM] | max activation [16] -0.363% | activity change, negative = inhibition [10] -1.62% [at 10.5 µM] | activity change, negative = inhibition [15] -11.6% [at 10.5 µM] | activity change, negative = inhibition [13] -5.15% [at 6.97 µM]

CC1(C)[C@H]2CC[C@](C)(C2)[C@H]1O
inactive: outcome [1] | outcome [2] | outcome [3] | outcome [4] | outcome [5] | Potency [6] | outcome [7] | outcome [8] | Potency [9] | Potency [15] | Potency [11] | Potency [12] | Potency [13] | Potency [14]
